Screen size: about 350,000 compounds; about 6,000 (1.7%) were called active. Not shown: some 5% with an inconclusive outcome. Rule as the data show it: active = CPE inhibition above about 20% (passing the limit was not always enough); inconclusive = no clear call, values can overlap the other calls; tested in BHK-21 cells. The full list was thinned out, with actives kept by preference.

This note sets out measurements from PubChem BioAssay AID651640 (Broad Institute, 2012).

This assay is described as follows: protection of cells from dengue 2 killing – plate reader, single concentration, primary screen (AID 651640).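 Also: 0% = median of neutral control wells and 100% = median of positive control wells.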 Particulars: DENV2-infected cells, cytopathic effect rescue, at 9.99 µM, active compounds read high. (In general: Protection from cytopathic effect is a common read-out in antiviral testing.)
With `COc1ccc(CNC(=O)C[C@H]2C[C@H](C(=O)N3CCOCC3)[C@@]3(CCC4CCCC4)c4[nH]c5ccc(Cl)cc5c4CCN3C2=O)cc1OC`, the CPE inhibition was 0.122% (inactive).
In the case of `COCCn1c(SCC(=O)Nc2ccc(F)cc2F)nc2c(c1=O)SCC2` it was -1.37% (inactive).
Then `CC(C)NC(=O)Nc1cccc2c1O[C@@H](CN(C)Cc1ccc(C(=O)O)cc1)[C@@H](C)CN([C@H](C)CO)C2=O`, with -5.2% (inactive); and `COc1cccc(NC(=O)N[C@@H]2CC[C@H](CC(=O)Nc3ccccc3)O[C@@H]2CO)c1`, with 3.12% (inactive).
Then `COc1ccc(N2CCN(C(=O)c3cccs3)CC2)cc1`, with 5.45% (inactive); and `CN(Cc1cccc2ncccc12)C(=O)CC1C(=O)NCCN1Cc1ccc(F)cc1` (stereo not given), with 2.99% (inactive); and `C[C@@H]1CN([C@@H](C)CO)S(=O)(=O)c2ccc(C3=CCCCC3)cc2O[C@@H]1CN(C)Cc1cccc(C(=O)O)c1`, with 0.212% (inactive).
Consider `OC[C@H]1[C@H](c2ccc(-c3ccccc3F)cc2)[C@H]2CN(Cc3cncnc3)CCCCN21`, for which the CPE inhibition was 45.6% (active).
Then `C[C@H](CO)N1C[C@H](C)[C@H](CN(C)Cc2cccc(F)c2)Oc2ncc(C#CCN(C)C)cc2C1=O`, with -7.01% (inactive).
Then `C[C@H]1CCCCO[C@H](CN(C)S(=O)(=O)c2ccc(F)cc2)[C@@H](C)CN([C@@H](C)CO)C(=O)c2cc(NS(=O)(=O)c3cn(C)cn3)ccc2O1`, with 12.6% (inactive).
In the case of `CO[C@H]1CN(C)C(=O)c2ccc(NS(C)(=O)=O)cc2OC[C@H](C)N(C(=O)C2CCC2)C[C@H]1C` it was -2.45% (inactive).
Turning to `CC(=O)c1c(N2CCN(c3ccc(F)cc3)CC2)nc(=S)n(-c2ccccc2)c1C`, the CPE inhibition was 46.2% (active).
In the case of `COc1cccc(CNC(=O)C[C@H]2CC[C@@H](NC(C)=O)[C@@H](CO)O2)c1` it was -0.331% (inactive).
As to `COc1ccccc1S(=O)(=O)N[C@@H]1C=C[C@H](CC(=O)NCc2cccc(F)c2)O[C@H]1CO`, the CPE inhibition is 41.8% (active).
As to `COc1ccc([C@H]2N[C@]3(CCCN(Cc4ccco4)C3=O)[C@H]3C(=O)N(C)C(=O)[C@@H]23)cc1`, the CPE inhibition was 91.3% (active).
Then `C[C@@H]1CN([C@H](C)CO)C(=O)c2cc(C#CCC3CCCC3)cnc2O[C@H]1CN(C)Cc1ccccn1`, with 15.8% (inactive).
Then `COc1ccc2c3c([nH]c2c1)[C@@H](CO)N(Cc1ccccc1F)CC31CN(C(=O)C2CC2)C1`, with 2.19% (inactive).
Turning to `C[C@@H]1CN([C@@H](C)CO)C(=O)c2cc(C#Cc3ccncc3)cnc2O[C@@H]1CN(C)C(=O)CN(C)C`, the CPE inhibition was -5.91% (inactive).
Then `Cc1noc(C)c1S(=O)(=O)N(C)C[C@@H]1OCCCC[C@H](C)Oc2ccc(NC(=O)Nc3ccc4c(c3)OCO4)cc2C(=O)N([C@H](C)CO)C[C@@H]1C`, with -3.84% (inactive); and `C[C@H]1CCCCO[C@H](CN(C)CC2CC2)[C@@H](C)CN([C@@H](C)CO)C(=O)c2cc(NS(C)(=O)=O)ccc2O1`, with 2.25% (inactive); and `COc1ccc(NC(=O)N(C)C[C@@H]2Oc3c(NC(=O)Nc4cccc5ccccc45)cccc3C(=O)N([C@@H](C)CO)C[C@H]2C)cc1`, with 23.2% (active).
Then `CCO[C@@H]1OC(C(=O)NCc2nc3ccccc3[nH]2)=C[C@H](C2CCCCC2)[C@H]1CCCO`, with 5.22% (inactive).
With `C=CCOc1c(CNn2cn[nH]c2=S)cccc1OC`, the CPE inhibition is -7.79% (inactive).
For the molecule `C[C@@H]1CN([C@H](C)CO)C(=O)c2cc(NC(=O)Nc3ccccc3)ccc2O[C@@H](C)CCCCO[C@@H]1CN(C)Cc1ccncc1`, the CPE inhibition was -2.85% (inactive).
Then `CC(=O)N1[C@H](CO)[C@H](c2ccccc2)C12CN(C(=O)c1ccccn1)C2`, with 3.27% (inactive); and `CC(C)NC(=O)N(C)C[C@H]1Oc2ncc(-c3ccccc3F)cc2C(=O)N([C@@H](C)CO)C[C@@H]1C`, with -8.68% (inactive); and `Cc1noc(C)c1NC(=O)Nc1ccc2c(c1)C(=O)N([C@H](C)CO)C[C@@H](C)[C@H](CN(C)S(=O)(=O)c1ccc(Cl)cc1)OCCCC[C@H](C)O2`, with -4.55% (inactive).
Take `O=C(N[C@H]1CC[C@H](CCNS(=O)(=O)c2ccc(F)cc2)O[C@H]1CO)C1CCC1`: the CPE inhibition was 0.0715% (inactive).
In the case of `O=C(C[C@H]1C=C[C@H](NC(=O)c2cccc(F)c2)[C@@H](CO)O1)NCc1ccc(Oc2ccccc2)cc1` it was -9.22% (inactive); in that of `Cc1noc(C)c1NC(=O)Nc1ccc2c(c1)CC(=O)N([C@@H](C)CO)C[C@@H](C)[C@H](CN(C)C(=O)NC1CCCCC1)O2`, 1.27% (inactive).
For the molecule `CN(Cc1ccccc1F)C[C@H]1[C@@H](c2ccccc2)[C@@H](CO)N1S(C)(=O)=O`, the CPE inhibition is -1.35% (inactive).
Then `COC(=O)c1ccc(NC(=O)CSc2nc(N)c(NC(=O)c3ccc(Br)o3)c(=O)[nH]2)cc1`, with -4.82% (inactive).
As to `COc1ccc(-c2ccc3c(c2)[C@H]2[C@H](CCN2S(=O)(=O)c2ccccc2F)[C@H](CO)N3)cc1`, the CPE inhibition was -28.4% (inactive).
As to `O=C(NCCc1c[nH]c2ccccc12)c1cccc(Br)c1`, the CPE inhibition is 0.922% (inactive).
In the case of `O=S(=O)(c1ccccc1)N1CC[C@@H]2[C@@H](CO)Nc3ccc(-c4ccccc4F)cc3[C@@H]21` it was 16.3% (inactive).
As for `O=C(COc1ccccc1)Nc1ccc(N2CCN(C(=O)c3cccs3)CC2)cc1`, the CPE inhibition was 21.9% (active).
As to `O=C(C[C@@H]1CC[C@H](NC(=O)C2CCOCC2)[C@@H](CO)O1)Nc1ccccc1`, the CPE inhibition was 6.72% (inactive).
In the case of `CN1c2ccc(-c3cccc(C#N)c3)cc2[C@@H]2[C@@H](CCN2C(=O)NC2CCCCC2)[C@@H]1CO`, the CPE inhibition was -19.7% (inactive).
Consider `C[C@H]1CN([C@@H](C)CO)C(=O)c2cccc(NC(=O)Nc3cccc4ccccc34)c2O[C@@H]1CN(C)C(=O)NC1CCCCC1`, for which the CPE inhibition is 43.8% (active).
Take `C[C@H](CO)N1C[C@H](C)[C@H](CN(C)Cc2cccc(C(=O)O)c2)Oc2ncc(-c3ccccc3F)cc2C1=O`: the CPE inhibition was 5.26% (inactive).
In the case of `N#Cc1ccc(-c2ccc(C3[C@H]4CNC[C@@H]3N4S(=O)(=O)c3ccccc3F)cc2)cc1` (stereo not given in full) it was 6.8% (inactive); in that of `C[C@H](CO)N1C[C@H](C)[C@H](CN(C)S(=O)(=O)c2cccs2)Oc2c(NS(=O)(=O)c3ccc(Cl)cc3)cccc2C1=O`, 24.5% (active); in that of `Cc1ccc([C@H]2N[C@]3(CCCN(Cc4ccccc4)C3=O)[C@H]3C(=O)N(Cc4ccccc4)C(=O)[C@@H]23)cc1`, 12.7% (inactive).
Regarding `CCC(=O)N(C)C[C@@H]1Oc2cc(-c3ccc(OC)cc3)ccc2S(=O)(=O)N([C@@H](C)CO)C[C@H]1C`, the CPE inhibition is -4.79% (inactive).
As for `O=C(NCC[C@H]1CC[C@@H](NC(=O)c2ccncc2)[C@@H](CO)O1)Nc1ccc(Cl)cc1`, the CPE inhibition was 3.84% (inactive).
`O=C(c1ccc2c(c1)OCO2)N1CC(=O)N2[C@H](C1)[C@@H](c1ccc(C#Cc3ccccc3)cc1)[C@@H]2CO`: the CPE inhibition was 11.6% (inactive).
Then `CO[C@H](CN(C)S(=O)(=O)c1ccc(C)cc1)[C@@H](C)CN(Cc1ccccc1Cl)[C@@H](C)CO`, with -6.58% (inactive); and `CCCNC(=O)C[C@@H]1CC[C@H]2[C@H](COc3ccc(NC(=O)c4ccc(Cl)cc4)cc3C(=O)N2C)O1`, with -2.04% (inactive); and `C[C@@H]1CCCCO[C@@H](CN(C)C(=O)Nc2ccc(C(F)(F)F)cc2)[C@H](C)CN([C@H](C)CO)C(=O)c2cc(NC(=O)C3CCCCC3)ccc2O1`, with 22.5% (active).
In the case of `COc1cccc(NC(=O)N(C)C[C@H]2Oc3cc(/C=C/c4ccccc4)ccc3S(=O)(=O)N([C@H](C)CO)C[C@@H]2C)c1`, the CPE inhibition was 1.83% (inactive).
In the case of `CC(C)NC(=O)N1C[C@@H]2[C@H](c3ccccc31)[C@H](CO)N2C(=O)C1CCCC1` it was -6.09% (inactive); in that of `C[C@H]1CN([C@@H](C)CO)C(=O)c2cccc(NC(=O)C3CCOCC3)c2O[C@@H]1CN(C)C`, 39.5% (active).
In the case of `CC(C)C#Cc1ccc2c(c1)O[C@@H](CN(C)C(=O)Nc1ccccc1)[C@H](C)CN([C@H](C)CO)S2(=O)=O` it was -2.16% (inactive).
Then `COC(=O)c1c(-c2ccc(OC)cc2)c2c(c3c4ccccc4n(S(=O)(=O)c4ccc(C)cc4)c13)C(=O)N(C)C2`, with 2.43% (inactive).
On to `O=C(NCc1ccccc1)C1CCN(C(=O)Cc2ccccc2)CC1`, for which the CPE inhibition is -10.5% (inactive).
In the case of `CN(C)C(=O)C[C@@H]1C=C[C@H](NC(=O)Nc2cccc(F)c2)[C@H](CO)O1` it was -10% (inactive); in that of `C[C@H](CO)N1C[C@H](C)[C@H](CN(C)S(C)(=O)=O)Oc2ccc(NC(=O)c3ccncc3)cc2CC1=O`, -1.49% (inactive).
In the case of `COc1ccc(S(=O)(=O)N(C)C[C@@H]2OCCCC[C@@H](C)Oc3ccc(NC(=O)CCCN(C)C)cc3C(=O)N([C@@H](C)CO)C[C@@H]2C)cc1` it was 0.066% (inactive).
With `CCCNC(=O)N1C[C@@H](O)COC[C@@H]2O[C@@H](CC(=O)O)CC[C@H]21`, the CPE inhibition was 5.1% (inactive).
In the case of `C[C@@H]1CN([C@H](C)CO)C(=O)c2cc(NC(=O)Cc3ccccc3)ccc2O[C@H]1CN(C)S(=O)(=O)c1cn(C)cn1` it was 0.292% (inactive); in that of `Cc1noc(C)c1NC(=O)Nc1ccc2c(c1)C(=O)N([C@H](C)CO)C[C@H](C)[C@H](CN(C)Cc1ccc(C(=O)O)cc1)OCCCC[C@H](C)O2`, 3.28% (inactive); in that of `COc1ccc(NC(=O)N2C[C@H](O)COC[C@H]3O[C@@H](CC(=O)NC4Cc5ccccc5C4)CC[C@@H]32)cc1`, -9.25% (inactive).
Then `CC(C)CC#Cc1ccc([C@@H]2[C@@H](CO)N3C(=O)CN(C(=O)c4cnccn4)C[C@@H]23)cc1`, with -1.01% (inactive); and `OC[C@H]1[C@H](c2ccc(-c3cccc(F)c3)cc2)[C@@H]2CN(Cc3cncnc3)CCCCN12`, with 58.8% (active).
In the case of `C[C@@H]1CN([C@H](C)CO)C(=O)c2cc(NC(=O)CCCCCC(=O)Nc3ccccc3N)ccc2O[C@@H]1CN(C)Cc1ccncc1` it was -1.11% (inactive).
